Data on 4 compounds can be found in PubChem BioAssay (EPA / NIEHS).

Calls of active or inactive are those of the source. How the source made its calls: active means hit-call score of the fitted dose curve at least 0.9, where 1 is the maximum; inactive means score below 0.9.

By AC50 is commonly meant the concentration giving half of the maximal activity seen.

Read-out in test [1]: TIMP metallopeptidase inhibitor 1 (TIMP1), TIMP1 (gene 7076)
In words: BSK_hDFCGF_TIMP1: BioMAP Diversity Plus: hDFCGF Assay for TIMP metallopeptidase inhibitor 1 (TIMP1) Biomarker Activity (AID 2283062). The note with it: primary human foreskin fibroblasts; actives raise or lower the signal. The method in brief:
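Human foreskin fibroblast primary cultures dosed for 24 h; secreted/surface TIMP-1 quantified by ELISA. Bidirectional curve fitting against DMSO baseline; cytotoxicity tracked in parallel cultures by SRB total-protein staining.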

Read-out in test [2]: Monokine induced gamma interferon (MIG), CXCL9 (gene 4283)
In words: BSK_hDFCGF_MIG: BioMAP Diversity Plus: hDFCGF Assay for Monokine induced gamma interferon (MIG) Biomarker Activity (AID 2283063). The note with it: primary human foreskin fibroblasts; actives raise or lower the signal. The method in brief: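 MIG/CXCL9 measured by ELISA 24 h after dosing primary human skin fibroblasts. Activity fitted in both directions against DMSO controls. Cytotoxicity was checked in parallel cultures by SRB staining read at 560 nm.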

Read-out in test [3]: Vascular cell adhesion molecule 1 (VCAM1), VCAM1 (gene 7412)
Kind of test: BSK_hDFCGF_VCAM1: BioMAP Diversity Plus: hDFCGF Assay for Vascular cell adhesion molecule 1 (VCAM1) Biomarker Activity (AID 2283065).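 On AC50: VCAM-1 protein level quantified by ELISA after 24 h chemical exposure.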 The note with it: primary human foreskin fibroblasts; actives raise or lower the signal. The method in brief:
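Human foreskin fibroblast primary cells dosed with chemical, VCAM-1 measured by ELISA at 24 h. Bidirectional curve fitting relative to DMSO as negative control/baseline.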

Read-out in test [4]: Intercellular Adhesion Molecule 1 (ICAM1), ICAM1 (gene 3383)
In words: BSK_KF3CT_ICAM1: BioMAP Diversity Plus: KF3CT Assay for Intercellular Adhesion Molecule 1 (ICAM1) Biomarker Activity (AID 2283067). The note with it: primary human keratinocytes with fibroblasts; actives raise or lower the signal. The method in brief:
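Human keratinocyte–foreskin fibroblast co-culture was treated for 24 h. Cell-surface ICAM-1 was quantified by ELISA, fitted bidirectionally relative to DMSO. Cytotoxicity was checked in parallel cultures by SRB total-protein staining.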

Read-out in test [5]: Interferon-gamma inducible Protein 10 (IP10), CXCL10 (gene 3627)
In words: BSK_KF3CT_IP10: BioMAP Diversity Plus: KF3CT Assay for Interferon-gamma inducible Protein 10 (IP10) Biomarker Activity (AID 2283068). To be noted: primary human keratinocytes with fibroblasts; actives raise or lower the signal. The gist of the method: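 Human keratinocyte plus foreskin fibroblast primary co-culture exposed to test chemical for 24 h; IP-10 measured by ELISA. Concentration-response fitted bidirectionally against DMSO control as baseline.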

Test [6] can be described thus: BSK_KF3CT_SRB: Viability Assessment in the BioMAP Diversity Plus: KF3CT Assay (AID 2283069).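 Further: total protein by sulforhodamine B staining as a cytotoxicity measure; fitted for both signal gain and loss against DMSO baseline.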 The note with it: primary human keratinocytes with fibroblasts. The gist of the method: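 Keratinocytes co-cultured with foreskin fibroblasts (human primary); chemical added, 24 h; fix 10% TCA, stain 0.1% SRB, A560. Bidirectional fit vs DMSO.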
Read-out in test [7]: Interleukin-1 alpha (IL1a), IL1A (gene 3552)
In words: BSK_KF3CT_IL1a: BioMAP Diversity Plus: KF3CT Assay for Interleukin-1 alpha (IL1a) Biomarker Activity (AID 2283070). The note with it: primary human keratinocytes with fibroblasts; actives raise or lower the signal. The method in brief: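 Chemicals were dosed onto co-cultured human keratinocytes and foreskin fibroblasts, IL-1a was quantified by ELISA at 24 h, and activity was fitted in both directions relative to DMSO controls.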

Read-out in test [8]: TIMP metallopeptidase inhibitor 2 (TIMP2), TIMP2 (gene 7077)
In words: BSK_KF3CT_TIMP2: BioMAP Diversity Plus: KF3CT Assay for TIMP metallopeptidase inhibitor 2 (TIMP2) Biomarker Activity (AID 2283071). To be noted: primary human keratinocytes with fibroblasts; actives raise or lower the signal. The gist of the method: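 Co-culture of human primary keratinocytes and foreskin fibroblasts, measured 24 h after chemical dosing. TIMP-2 quantified by ELISA and fitted in both directions relative to DMSO. Cytotoxicity checked in parallel cultures by SRB total-protein staining.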

Read-out in test [9]: Transforming growth factor beta 1 (TGFb1), TGFB1 (gene 7040)
Kind of test: BSK_KF3CT_TGFb1: BioMAP Diversity Plus: KF3CT Assay for Transforming growth factor beta 1 (TGFb1) Biomarker Activity (AID 2283072). The note with it: primary human keratinocytes with fibroblasts; actives raise or lower the signal. The method in brief:
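Human keratinocyte/foreskin fibroblast co-culture; TGF-b1 measured by ELISA 24 h after dosing, fitted bidirectionally versus DMSO. Cytotoxicity checked in parallel cultures by total protein (SRB staining, 560 nm).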

Read-out in test [10]: C-C motif chemokine 2 (Homo sapiens) (UniProt P13500)
In words: BSK_KF3CT_MCP1: BioMAP Diversity Plus: KF3CT Assay for Monocyte Chemoattractant Protein 1 (MCP1/CCL2) Biomarker Activity (AID 2283073). The note with it: primary human keratinocytes with fibroblasts; actives raise or lower the signal. The method in brief:
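Human keratinocyte–foreskin fibroblast co-culture; MCP-1 measured by ELISA 24 h after dosing. Bidirectional fit vs DMSO; cytotoxicity tracked by SRB total protein in parallel cultures.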

Read-out in test [11]: Matrix Metallopeptidase 9 (MMP9), MMP9 (gene 4318)
In words: BSK_KF3CT_MMP9: BioMAP Diversity Plus: KF3CT Assay for Matrix Metallopeptidase 9 (MMP9) Biomarker Activity (AID 2283074).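 On AC50: MMP9 protein level quantified by ELISA in the co-culture.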 The note with it: primary human keratinocytes with fibroblasts; actives raise or lower the signal. The gist of the method: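 Human keratinocyte/foreskin fibroblast co-culture; compound added; 24 h; MMP-9 by ELISA; bidirectional fit vs DMSO baseline.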

Read-out in test [12]: urokinase plasminogen activator (uPA), PLAU (gene 5328)
In words: BSK_KF3CT_uPA: BioMAP Diversity Plus: KF3CT Assay for urokinase plasminogen activator (uPA) Biomarker Activity (AID 2283075). The note with it: primary human keratinocytes with fibroblasts; actives raise or lower the signal. The method in brief:
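ELISA readout of uPA, analyzed for signal gain or loss relative to DMSO, from a human primary keratinocyte–foreskin fibroblast co-culture measured 24 h after chemical treatment.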

Read-out in a further test: CD40, CD40 (gene 958)
In words: BSK_LPS_CD40: BioMAP Diversity Plus: LPS Assay for CD40 Biomarker Activity (AID 2283076). The note with it: primary human HUVEC with PBMC; actives raise or lower the signal. The method in brief:
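HUVEC plus PBMC co-culture stimulated with LPS; CD40 quantified by ELISA 24 h after compound dosing. Fitting was bidirectional relative to DMSO. SRB staining of parallel cultures flagged overt cytotoxicity.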

Read-out in test [13]: E-selectin (Homo sapiens) (UniProt P16581)
In words: BSK_LPS_Eselectin: BioMAP Diversity Plus: LPS Assay for Eselectin Biomarker Activity (AID 2283077). The note with it: primary human HUVEC with PBMC; actives raise or lower the signal. The gist of the method: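 Human umbilical vein endothelial cells co-cultured with PBMC under LPS stimulation; cell-surface E-selectin measured by ELISA 24 h after dosing. Change in either direction versus DMSO, with SRB total-protein staining in parallel cultures for cytotoxicity.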

Read-out in test [14]: Interleukin-8 (IL8), CXCL8 (gene 3576)
Kind of test: BSK_LPS_IL8: BioMAP Diversity Plus: LPS Assay for Interleukin-8 (IL8) Biomarker Activity (AID 2283078). To be noted: primary human HUVEC with PBMC; actives raise or lower the signal. The gist of the method:
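Human umbilical vein endothelial cells co-cultured with PBMC, LPS-stimulated, exposed to compound for 24 h. IL-8 quantified by ELISA; fitted in both directions against DMSO, with SRB total-protein staining of parallel cultures for cytotoxicity.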

Test [15] can be described thus: BSK_LPS_SRB: Viability Assessment in the BioMAP Diversity Plus: LPS Assay (AID 2283079).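 Further: total protein by sulforhodamine B absorbance as a cytotoxicity measure; measured one day after compound addition; fitted in both directions against DMSO so loss or gain of signal counts.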 To be noted: primary human HUVEC with PBMC. The method in brief:
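Co-culture of human umbilical vein endothelial cells and PBMC, read 24 h after dosing. Total protein by 0.1% SRB staining after 10% TCA fixation, absorbance at 560 nm; bidirectional fit against DMSO.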

Read-out in test [16]: Interleukin-1 alpha (IL1a), IL1A (gene 3552)
Kind of test: BSK_LPS_IL1a: BioMAP Diversity Plus: LPS Assay for Interleukin-1 alpha (IL1a) Biomarker Activity (AID 2283080). To be noted: primary human HUVEC with PBMC; actives raise or lower the signal. The gist of the method:
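Human umbilical vein endothelial cells co-cultured with PBMC and stimulated with LPS; IL-1a measured by ELISA 24 h after dosing. Bidirectional fitting against DMSO; cytotoxicity checked by SRB staining in parallel cultures.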

Read-out in test [17]: Monocyte Chemoattractant Protein-1 (MCP1), CCL2 (gene 6347)
Kind of test: BSK_LPS_MCP1: BioMAP Diversity Plus: LPS Assay for Monocyte Chemoattractant Protein-1 (MCP1) Biomarker Activity (AID 2283081). The note with it: primary human HUVEC with PBMC; actives raise or lower the signal. The gist of the method:
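Human umbilical vein endothelial cells co-cultured with PBMC, LPS-stimulated; secreted MCP-1 measured by ELISA 24 h after compound addition. Bidirectional curve fitting against DMSO baseline; SRB total-protein staining in parallel cultures for cytotoxicity.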

Read-out in test [18]: Plasminogen activator inhibitor-1 (PAI1), SERPINE1 (gene 5054)
In words: BSK_hDFCGF_PAI1: BioMAP Diversity Plus: hDFCGF Assay for Plasminogen activator inhibitor-1 (PAI1) Biomarker Activity (AID 2283066). To be noted: primary human foreskin fibroblasts; actives raise or lower the signal. The method in brief: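 Human foreskin fibroblast primary cells, 24 h chemical exposure; PAI-1 measured by ELISA. Bidirectional fitting relative to DMSO; parallel cultures stained with SRB for total protein to flag overt cytotoxicity.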

Read-out in test [19]: Matrix Metallopeptidase 1 (MMP1), MMP1 (gene 4312)
Kind of test: BSK_hDFCGF_MMP1: BioMAP Diversity Plus: hDFCGF Assay for Matrix Metallopeptidase 1 (MMP1) Biomarker Activity (AID 2283064). To be noted: primary human foreskin fibroblasts; actives raise or lower the signal. The method in brief: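 hDFCGF primary fibroblasts (human foreskin); chemical added; 24 h; MMP1 by ELISA; bidirectional fit vs DMSO.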

E-selectin (Homo sapiens), sequence (P16581 whole entry, looked up): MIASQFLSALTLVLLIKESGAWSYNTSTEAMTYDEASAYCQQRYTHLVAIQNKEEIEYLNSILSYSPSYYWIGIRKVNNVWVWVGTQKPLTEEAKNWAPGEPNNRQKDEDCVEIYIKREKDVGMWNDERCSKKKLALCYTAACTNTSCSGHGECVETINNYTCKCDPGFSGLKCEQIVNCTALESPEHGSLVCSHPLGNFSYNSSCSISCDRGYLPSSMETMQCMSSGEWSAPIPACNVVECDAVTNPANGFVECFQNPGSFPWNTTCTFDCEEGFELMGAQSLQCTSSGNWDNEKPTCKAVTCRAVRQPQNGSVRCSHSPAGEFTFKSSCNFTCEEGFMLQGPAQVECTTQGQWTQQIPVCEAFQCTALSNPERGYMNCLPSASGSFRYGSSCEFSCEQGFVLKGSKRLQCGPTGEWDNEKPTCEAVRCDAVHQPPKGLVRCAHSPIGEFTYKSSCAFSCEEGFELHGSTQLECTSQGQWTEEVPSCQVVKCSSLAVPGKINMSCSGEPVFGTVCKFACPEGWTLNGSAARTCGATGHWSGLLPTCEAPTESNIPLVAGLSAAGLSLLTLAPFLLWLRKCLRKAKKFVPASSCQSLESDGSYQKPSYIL

Take `CO[C@@H]1[C@H](OC(=O)NC(=O)CCl)CC[C@]2(CO2)[C@H]1[C@@]1(C)O[C@@H]1CC=C(C)C`: the AC50 is 5.82 µM (active) in [1]; 8.35 µM (active) in test [2]; 4.58 µM (active) in test [3]; 8.27 µM (active) in test [5]; 7.91 µM (active) in test [7]; 6.36 µM (active) in [11]. Also, the AC50 with CD40, CD40 (gene 958) is 3.77 µM (active); in [13], 9.98 µM (active); in test [16] it was 6.19 µM (active). The result in test [4], in test [6], in test [8], in [9], in test [10] and in [12] was inactive. Further, the result in [14], in test [15] and in test [17] was inactive.

As to `Cc1cc(N=Nc2ccccc2C)ccc1N`, the outcome in test [1] was “inactive”; in test [10] it was “inactive”; with CD40, CD40 (gene 958), “inactive”; in [13] it was “inactive”; in test [14], “inactive”; in test [16], “inactive”. The result in test [17] was inactive. The AC50 in test [2] is 33.4 µM (active); in test [3], 23.5 µM (active); in test [18], 32.1 µM (active); in test [4] it was 31.8 µM (active); in test [5], 33.7 µM (active); in test [6], 29.9 µM (active). For the same compound, the half-maximal activity concentration (AC50) in test [7] was 37.9 µM (active); in test [8] it was 20 µM (active); in [9], 28.5 µM (active); in [11], 19.9 µM (active); in test [12] it was 39.2 µM (active); in test [15] it was 9.83 µM (active).

As for `CCC12COCN1COC2`, the outcome in [1], in [2], in test [19], in [4], in test [5] and in [6] was inactive. In addition, the result in test [7], in test [8], in test [9], in [10], in [11] and in test [12] was inactive. In addition, the outcome with CD40, CD40 (gene 958) was “inactive”; in [13], “inactive”; in [14], “inactive”; in [15] it was “inactive”; in test [16], “inactive”; in test [17] it was “inactive”.

For `Clc1ccc(Cl)c(Cl)c1`, the result in test [1], in test [2], in [3], in test [18], in test [4] and in [5] was inactive. Besides, the result in test [6], in test [7], in [8], in test [9], in test [10] and in [11] was inactive. In addition, the outcome is “inactive” in test [12]; “inactive” in the test with CD40, CD40 (gene 958); “inactive” in test [13]; “inactive” in test [14]; “inactive” in test [15]; “inactive” in [16]. The result in test [17] was inactive.
